{
  "source": "PubChem BioAssay (Tox21)",
  "key": {"[1]": {"assay": "qHTS assay to identify small molecule antagonists of the glucocorticoid receptor (GR) signaling pathway - cell viability counter screen (AID 720693); note: nearly all actives have a fitted effect of over 55% in size; note: potency is the fitted concentration of half-maximal effect"}, "[2]": {"assay": "qHTS assay for identifying genotoxic compounds that show differential cytotoxicity against isogenic chicken DT40 cell lines with known DNA damage response pathways - wild type cell line (AID 743012); note: nearly all actives have a fitted effect of over 60% in size; note: potency is the fitted concentration of half-maximal effect", "how_it_was_run": "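Using parental DT40 (300 cells/well), compounds delivered in DMSO incubate 40 h at 37 C/5% CO2. CellTiter-Glo reagent then stands 30 min at room temperature, and luminescence gives cell viability.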"}, "[3]": {"assay": "qHTS assay for identifying genotoxic compounds that show differential cytotoxicity against isogenic chicken DT40 cell lines with known DNA damage response pathways - Rev3 mutant cell line (AID 743014); note: nearly all actives have a fitted effect of over 55% in size; note: potency is the fitted concentration of half-maximal effect"}, "[4]": {"assay": "qHTS assay for identifying genotoxic compounds that show differential cytotoxicity against isogenic chicken DT40 cell lines with known DNA damage response pathways - Rad54/Ku70 mutant cell line (AID 743015); note: nearly all actives have a fitted effect of over 60% in size; note: potency is the fitted concentration of half-maximal effect"}, "[5]": {"assay": "qHTS assay to identify small molecule antagonists of the androgen receptor (AR) signaling pathway - cell viability counter screen (AID 743033; note: nearly all actives have a fitted effect of over 45% in size; note: potency is the fitted concentration of half-maximal effect)"}, "[6]": {"assay": "qHTS assay to identify small molecule antagonists of the androgen receptor (AR) signaling pathway using the MDA cell line - cell viability counter screen (AID 743041; note: nearly all actives have a fitted effect of over 45% in size; note: potency is the fitted concentration of half-maximal effect)", "how_it_was_run": "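MDA-kb2 AR-luc cells (MMTV-luciferase, AR/GR responsive) treated with compounds plus R1881 agonist for 16 h at 37C. CellTiter-Fluor added at 15.5 h; fluorescence read after 30 min in the same wells.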"}, "[7]": {"assay": "qHTS assay to identify small molecule antagonists of the thyroid receptor (TR) signaling pathway - cell viability counter screen (AID 743064); note: potency is the fitted concentration of half-maximal effect; nearly all actives have a fitted effect of over 50% in size", "how_it_was_run": "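Viability of T3-stimulated (1 nM final) GH3.TRE-Luc cells is measured by CellTiter-Fluor fluorescence after 23.5 h compound exposure at 37 °C plus 30 min reagent incubation.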"}, "[8]": {"assay": "qHTS assay to identify small molecule antagonists of the thyroid receptor (TR) signaling pathway (AID 743065); note: potency is the fitted concentration of half-maximal effect; nearly all actives have a fitted effect of over 55% in size", "how_it_was_run": "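GH3.TRE-Luc rat pituitary cells (two TREs driving luciferase) were dosed with compound, then stimulated with 1 nM T3 (final) for 23.5 h at 37 C. ONE-Glo luminescence was the read-out, with CellTiter-Fluor fluorescence as the cytotoxicity counter-screen.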"}, "[9]": {"target": "Estrogen receptor (Homo sapiens) (UniProt P03372)", "sequence (P03372 whole entry, looked up)": "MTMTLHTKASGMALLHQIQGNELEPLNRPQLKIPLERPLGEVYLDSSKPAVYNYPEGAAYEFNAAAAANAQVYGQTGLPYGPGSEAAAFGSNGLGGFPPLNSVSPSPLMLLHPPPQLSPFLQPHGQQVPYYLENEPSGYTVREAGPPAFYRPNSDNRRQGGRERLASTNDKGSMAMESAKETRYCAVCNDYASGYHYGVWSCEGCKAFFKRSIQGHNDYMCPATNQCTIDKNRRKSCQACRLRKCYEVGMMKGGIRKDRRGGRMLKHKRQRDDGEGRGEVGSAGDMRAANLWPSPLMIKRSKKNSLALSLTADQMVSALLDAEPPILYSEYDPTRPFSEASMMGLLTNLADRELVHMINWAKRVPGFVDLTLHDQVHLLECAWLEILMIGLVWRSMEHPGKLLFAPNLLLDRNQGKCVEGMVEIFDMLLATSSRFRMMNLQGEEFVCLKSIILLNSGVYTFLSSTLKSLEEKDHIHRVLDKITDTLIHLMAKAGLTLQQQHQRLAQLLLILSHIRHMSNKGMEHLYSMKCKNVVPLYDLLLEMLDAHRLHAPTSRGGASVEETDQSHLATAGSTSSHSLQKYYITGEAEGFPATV", "assay": "qHTS assay to identify small molecule antagonists of the estrogen receptor alpha (ER-alpha) signaling pathway (AID 743069; active = well fitted curve in the direction sought with a large enough effect in the signal ratio in the repeat runs, not every such curve was filed as active; inconclusive = weak or mixed curves, or effect the other way; inactive = no such curve, though single readings can be large or run the other way; the % refers to the signal ratio; note: potency is the fitted concentration of half-maximal effect)", "how_it_was_run": "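HEK293 ER-alpha-UAS-bla GripTite cells, held overnight in 2% charcoal-stripped FBS, 5,000 cells/well, preincubated 4 h, then compound plus 17beta-estradiol for 18 h at 37C. Beta-lactamase read by LiveBLAzer B/G FRET substrate, 2 h at room temperature.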"}, "[10]": {"assay": "qHTS assay to identify small molecule antagonists of the estrogen receptor alpha (ER-alpha) signaling pathway - cell viability counter screen (AID 743074; calls by dose curve; note: nearly all actives have a fitted effect of over 45% in size; note: potency is the fitted concentration of half-maximal effect)"}, "[11]": {"target": "Estrogen receptor (Homo sapiens) (UniProt P03372)", "assay": "qHTS assay to identify small molecule agonists of the estrogen receptor alpha (ER-alpha) signaling pathway (AID 743075; calls by dose curve; note: % is set by controls: 0 for no effect and ±100 for the full control effect)", "conditions": "HEK293 ER-alpha-UAS-bla, beta-lactamase FRET ratio, 18 h; activation: at 70.1 µM (top of the series)"}, "[12]": {"assay": "qHTS assay to identify small molecule antagonists of the estrogen receptor alpha (ER-alpha) signaling pathway using the BG1 cell line (AID 743080; calls by dose curve; note: nearly all actives have a fitted effect of over 25% in size; note: potency is the fitted concentration of half-maximal effect)", "how_it_was_run": "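After 5 days in phenol-red-free 10% charcoal-stripped FBS medium, BG1-Luc-4E2 cells were seeded, left 24 h at 37 C, co-treated with compounds and 17beta-estradiol for 21.5 h, then assayed for viability and luciferase.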"}, "[13]": {"assay": "qHTS assay to identify small molecule antagonists of the estrogen receptor alpha (ER-alpha) signaling pathway using the BG1 cell line - cell viability counter screen (AID 743081);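 note: compound given together with 17beta-estradiol as the ER stimulus; nearly all actives have a fitted effect of over 45% in size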; note: potency is the fitted concentration of half-maximal effect"}, "Aromatase (Homo sapiens)": {"target": "Aromatase (Homo sapiens) (UniProt P11511)", "sequence (P11511 whole entry, looked up)": "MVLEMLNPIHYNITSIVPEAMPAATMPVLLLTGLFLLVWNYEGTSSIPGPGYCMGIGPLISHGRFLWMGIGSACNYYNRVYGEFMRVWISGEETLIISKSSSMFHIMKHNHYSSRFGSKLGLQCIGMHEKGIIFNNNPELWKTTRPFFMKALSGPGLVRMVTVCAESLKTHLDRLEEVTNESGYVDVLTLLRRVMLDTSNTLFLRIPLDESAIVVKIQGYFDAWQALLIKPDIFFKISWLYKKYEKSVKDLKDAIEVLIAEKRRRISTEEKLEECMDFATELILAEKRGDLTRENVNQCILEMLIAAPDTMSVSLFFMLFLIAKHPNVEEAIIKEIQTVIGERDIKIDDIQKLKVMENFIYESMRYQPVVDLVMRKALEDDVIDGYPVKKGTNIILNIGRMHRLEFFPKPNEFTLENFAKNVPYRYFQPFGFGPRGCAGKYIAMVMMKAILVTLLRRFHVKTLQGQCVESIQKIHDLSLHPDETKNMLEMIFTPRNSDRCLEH", "assay": "qHTS assay to identify aromatase inhibitors (AID 743083); note: nearly all actives have a fitted effect of over 55% in size; note: potency is the fitted concentration of half-maximal effect"}, "[14]": {"test_system": "thyroid hormone receptor (rat, GH3 cells)", "assay": "qHTS assay to identify small molecule agonists of the thyroid receptor (TR) signaling pathway (AID 743066; calls by dose curve; note: % is set by controls: 0 for no effect and ±100 for the full control effect)"}, "[15]": {"target": "Estrogen receptor (Homo sapiens) (UniProt P03372)", "assay": "qHTS assay to identify small molecule agonists of the estrogen receptor alpha (ER-alpha) signaling pathway using the BG1 cell line (AID 743079); note: % is set by controls: 0 for no effect and ±100 for the full control effect; nearly all actives have a fitted effect of over 20% in size", "conditions": "BG1Luc4E2 cells, ERE-luciferase agonist, 22 h"}},
  "note": "Values joined by “and” are separate entries in the source; they are usually repeats but may differ in a detail not shown here. Equal entries are not always repeated. Where a structure was tested more than once in an assay, its records may differ in their call. Active and inactive are the calls of the source. Unless noted, calls come from the whole dose curve; as a rule, active = well fitted curve in the direction sought with a large enough effect in the repeat runs; inconclusive = weak or mixed curves; inactive = no such curve, though single readings can be large; an effect the other way counts as inactive or inconclusive.",
  "data": [
    {"smiles": "O=C(Oc1cccc2cccnc12)c1ccccc1", "values": [
      {"measurement": "Potency", "setting": "[1]", "result": "inactive"},
      {"measurement": "Potency", "setting": "[2]", "result": "2.66 µM (active)"},
      {"measurement": "Potency", "setting": "[3]", "result": "2.98 µM (active)"},
      {"measurement": "Potency", "setting": "[4]", "result": "6.68 µM (active)"},
      {"measurement": "Potency", "setting": "[5]", "result": "7.56 µM (active)"},
      {"measurement": "Potency", "setting": "[6]", "result": "6.99 µM (active)"},
      {"measurement": "Potency", "setting": "[7]", "result": "13.3 µM (active)"},
      {"measurement": "Potency", "setting": "[8]", "result": "13.3 µM (active)"},
      {"measurement": "Potency", "setting": "[9]", "result": "inactive"},
      {"measurement": "Potency", "setting": "[10]", "result": "inactive"},
      {"measurement": "Potency", "setting": "[11]", "result": "inactive"},
      {"measurement": "Potency", "setting": "[12]", "result": "inactive"},
      {"measurement": "Potency", "setting": "[13]", "result": "inactive"},
      {"measurement": "Potency", "setting": "Aromatase (Homo sapiens)", "result": "18.8 µM (active)"}
    ]},
    {"smiles": "On1ccccc1=S", "values": [
      {"measurement": "Potency", "setting": "[1]", "result": "inactive"},
      {"measurement": "Potency", "setting": "[2]", "result": "0.215 µM (active)"},
      {"measurement": "Potency", "setting": "[3]", "result": "0.215 µM (active)"},
      {"measurement": "Potency", "setting": "[4]", "result": "0.215 µM (active)"},
      {"measurement": "Potency", "setting": "[5]", "result": "0.385 µM (active)"},
      {"measurement": "Potency", "setting": "[6]", "result": "0.959 µM (active)"},
      {"measurement": "Potency", "setting": "[7]", "result": "1.52 µM (active)"},
      {"measurement": "Potency", "setting": "[8]", "result": "0.855 µM (active)"},
      {"measurement": "Potency", "setting": "[13]", "result": "inactive"},
      {"measurement": "Potency", "setting": "Aromatase (Homo sapiens)", "result": "0.382 µM (active)"}
    ]},
    {"smiles": "NNc1nc(-c2ccccc2)cs1", "values": [
      {"measurement": "Potency", "setting": "[1]", "result": "inactive"},
      {"measurement": "Potency", "setting": "[2]", "result": "inactive"},
      {"measurement": "Potency", "setting": "[3]", "result": "inactive"},
      {"measurement": "Potency", "setting": "[4]", "result": "inactive"},
      {"measurement": "Potency", "setting": "[5]", "result": "inactive"},
      {"measurement": "Potency", "setting": "[6]", "result": "inactive"},
      {"measurement": "Potency", "setting": "[7]", "result": "31.5 µM (active)"},
      {"measurement": "Potency", "setting": "[8]", "result": "14.1 µM (active)"},
      {"measurement": "Potency", "setting": "[14]", "result": "inactive"},
      {"measurement": "Potency", "setting": "[10]", "result": "inactive"},
      {"measurement": "Potency", "setting": "[11]", "result": "inactive"},
      {"measurement": "activation", "setting": "[15]; at 95 µM (top of the series)", "result": "7.73% (inactive)"},
      {"measurement": "Potency", "setting": "[12]", "result": "inactive"},
      {"measurement": "Potency", "setting": "Aromatase (Homo sapiens)", "result": "inactive"}
    ]},
    {"smiles": "CC(=O)S[C@@H]1CC2=CC(=O)CC[C@]2(C)[C@H]2CC[C@@]3(C)[C@@H](CC[C@@]34CCC(=O)O4)[C@H]12", "values": [
      {"measurement": "Potency", "setting": "[1]", "result": "49 µM (active)"},
      {"measurement": "Potency", "setting": "[2]", "result": "7.5 µM (active) and 6.11 µM (active)"},
      {"measurement": "Potency", "setting": "[3]", "result": "9.44 µM (active) and 6.11 µM (active)"},
      {"measurement": "Potency", "setting": "[4]", "result": "8.41 µM (active) and 6.11 µM (active)"},
      {"measurement": "Potency", "setting": "[5]", "result": "inactive"},
      {"measurement": "Potency", "setting": "[6]", "result": "inactive"},
      {"measurement": "Potency", "setting": "[7]", "result": "27.3 µM (active)"},
      {"measurement": "Potency", "setting": "[8]", "result": "26.6 µM (active) and 27.3 µM (active)"},
      {"measurement": "Potency", "setting": "[14]", "result": "inactive"},
      {"measurement": "Potency", "setting": "[9]", "result": "12.3 µM [inconclusive] (active)"},
      {"measurement": "Potency", "setting": "[10]", "result": "inactive"},
      {"measurement": "Potency", "setting": "[11]", "result": "inactive"},
      {"measurement": "activation", "setting": "[15]; at 70.3 µM (top of the series)", "result": "7.41% (inactive) and -17.9% (inactive)"},
      {"measurement": "Potency", "setting": "[12]", "result": "inactive and 48.6 µM (active)"},
      {"measurement": "Potency", "setting": "[13]", "result": "inactive"},
      {"measurement": "Potency", "setting": "Aromatase (Homo sapiens)", "result": "26.6 µM (active) and 27.3 µM (active)"}
    ]},
    {"smiles": "CCCCCCCC[P+](CCCCCCCC)(CCCCCCCC)CCCCCCCC", "values": [
      {"measurement": "Potency", "setting": "[1]", "result": "6.13 µM (active)"},
      {"measurement": "Potency", "setting": "[2]", "result": "5.42 µM (active)"},
      {"measurement": "Potency", "setting": "[3]", "result": "5.42 µM (active)"},
      {"measurement": "Potency", "setting": "[4]", "result": "5.42 µM (active)"},
      {"measurement": "Potency", "setting": "[5]", "result": "0.971 µM (active)"},
      {"measurement": "Potency", "setting": "[6]", "result": "6.08 µM (active)"},
      {"measurement": "Potency", "setting": "[7]", "result": "4.3 µM (active)"},
      {"measurement": "Potency", "setting": "[8]", "result": "3.05 µM (active)"},
      {"measurement": "Potency", "setting": "[9]", "result": "21.7 µM [cytotoxic] (active)"},
      {"measurement": "Potency", "setting": "[10]", "result": "15.4 µM (active)"},
      {"measurement": "Potency", "setting": "[12]", "result": "1.71 µM (active)"},
      {"measurement": "Potency", "setting": "[13]", "result": "8.58 µM (active)"},
      {"measurement": "Potency", "setting": "Aromatase (Homo sapiens)", "result": "1.53 µM (active)"}
    ]},
    {"smiles": "CCCCCCCC/C=C\\CCCCCCCCOCCO", "values": [
      {"measurement": "Potency", "setting": "[1]", "result": "31.9 µM (active)"},
      {"measurement": "Potency", "setting": "[2]", "result": "5.62 µM (active)"},
      {"measurement": "Potency", "setting": "[3]", "result": "5.62 µM (active)"},
      {"measurement": "Potency", "setting": "[4]", "result": "8.91 µM (active)"},
      {"measurement": "Potency", "setting": "[5]", "result": "22.6 µM (active)"},
      {"measurement": "Potency", "setting": "[6]", "result": "14.1 µM (active)"},
      {"measurement": "Potency", "setting": "[7]", "result": "25.1 µM (active)"},
      {"measurement": "Potency", "setting": "[8]", "result": "11.2 µM (active)"},
      {"measurement": "Potency", "setting": "[14]", "result": "inactive"},
      {"measurement": "Potency", "setting": "[9]", "result": "9 µM [inconclusive] (active)"},
      {"measurement": "Potency", "setting": "[10]", "result": "56.8 µM (active)"},
      {"measurement": "Potency", "setting": "[12]", "result": "10 µM (active)"},
      {"measurement": "Potency", "setting": "[13]", "result": "39.8 µM (active)"},
      {"measurement": "Potency", "setting": "Aromatase (Homo sapiens)", "result": "35.5 µM (active)"}
    ]}
  ]
}
